# “And” between values parts separate entries of the source, which are not always exact repeats. Identical values can stand only once. Among all 5,500 compounds or so, about 2,000 (36%) were called active. Not shown: some 18% with an inconclusive outcome. No stated cut-off is given here; in the data, active means normalized growth mostly below about 0.91 (no sharp cut-off); inconclusive means no clear call, values can overlap the other calls; inactive means mostly above about 0.92. The list shows a part of the results.
# Experiment: chemical genetic growth profiling, strain panel (AID 1159580);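 further: tested at 20 µM; growth read once vehicle control cultures reached saturation at 30 °C; 1 = growth at the plate median or of vehicle wells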
# Details: growth OD
smiles,measurement,setting,value
COc1cc(-c2coc3cc(OCc4ccccc4)c(OC)c(O)c3c2=O)cc(O)c1OC,normalized growth,"S. cerevisiae deletion strains, locus YAL013W, strain DEP1, stronger effect = lower value",0.788 (active)
same,normalized growth,"S. cerevisiae deletion strains, locus YBR021W, strain FUR4, stronger effect = lower value",0.908 (inactive)
same,normalized growth,"S. cerevisiae deletion strains, locus YBR229C, strain ROT2, stronger effect = lower value",0.985 (inactive)
same,normalized growth,"S. cerevisiae deletion strains, locus YCL029C, strain bik1, stronger effect = lower value",0.962 (inactive)
same,normalized growth,"S. cerevisiae deletion strains, locus YDL035C, strain GPR1, stronger effect = lower value",0.757 (active)
same,normalized growth,"S. cerevisiae deletion strains, locus YDL074C, strain BRE1, stronger effect = lower value",0.764 (active)
same,normalized growth,"S. cerevisiae deletion strains, locus YDL101C, strain DUN1, stronger effect = lower value",0.918 (inactive)
same,normalized growth,"S. cerevisiae deletion strains, locus YDL185W, strain tfp1, stronger effect = lower value",0.968 (inactive)
same,normalized growth,"S. cerevisiae deletion strains, locus YDL192W, strain arf1, stronger effect = lower value",0.864 (active)
same,normalized growth,"S. cerevisiae deletion strains, locus YDR101C, strain arx1, stronger effect = lower value",0.958 (inactive)
same,normalized growth,"S. cerevisiae deletion strains, locus YDR150W, strain NUM1, stronger effect = lower value",0.911 (inactive)
same,normalized growth,"S. cerevisiae deletion strains, locus YDR162C, strain NBP2, stronger effect = lower value",0.714 (active)
same,normalized growth,"S. cerevisiae deletion strains, locus YDR318W, strain mcm21, stronger effect = lower value",0.877 (active)
same,normalized growth,"S. cerevisiae deletion strains, locus YDR388W, stronger effect = lower value",0.954 (inactive)
same,normalized growth,"S. cerevisiae deletion strains, locus YDR502C, strain sam2, stronger effect = lower value",0.901 (active)
same,normalized growth,"S. cerevisiae deletion strains, locus YEL061C, strain CIN8, stronger effect = lower value",0.821 (active)
same,normalized growth,"S. cerevisiae deletion strains, locus YER110C, stronger effect = lower value",1 (inactive)
same,normalized growth,"S. cerevisiae deletion strains, locus YER155C, strain BEM2, stronger effect = lower value",0.946 (inactive)
same,normalized growth,"S. cerevisiae deletion strains, locus YER167W, strain BCK2, stronger effect = lower value",0.879 (active)
same,normalized growth,"S. cerevisiae deletion strains, locus YGL078C, strain dbp3, stronger effect = lower value",0.937 (inactive)
same,normalized growth,"S. cerevisiae deletion strains, locus YGL086W, strain mad1, stronger effect = lower value",0.841 (active)
same,normalized growth,"S. cerevisiae deletion strains, locus YGL248W, strain PDE1, stronger effect = lower value",0.787 (active)
same,normalized growth,"S. cerevisiae deletion strains, locus YGR135W, strain pre9, stronger effect = lower value",0.836 (active)
same,normalized growth,"S. cerevisiae deletion strains, locus YGR252W, strain gcn5, stronger effect = lower value",0.81 (inactive)
same,normalized growth,"S. cerevisiae deletion strains, locus YHR030C, strain SLT2, stronger effect = lower value",0.808 (active) and 1.01 (inactive)
same,normalized growth,"S. cerevisiae deletion strains, locus YHR079C, strain IRE1 (second series), stronger effect = lower value",0.967 (inactive)
same,normalized growth,"S. cerevisiae deletion strains, locus YHR079C, strain IRE1, stronger effect = lower value",1.01 (inactive)
same,normalized growth,"S. cerevisiae deletion strains, locus YHR094C, strain hxt1, stronger effect = lower value",1 (inactive)
same,normalized growth,"S. cerevisiae deletion strains, locus YHR129C, strain ARP1, stronger effect = lower value",0.783 (active)
same,normalized growth,"S. cerevisiae deletion strains, locus YHR200W, strain rpn10, stronger effect = lower value",0.883 (active)
same,normalized growth,"S. cerevisiae deletion strains, locus YIL066C, strain RNR3, stronger effect = lower value",0.733 (active)
same,normalized growth,"S. cerevisiae deletion strains, locus YIL073C, strain SPO22, stronger effect = lower value",0.685 (inactive)
same,normalized growth,"S. cerevisiae deletion strains, locus YIL125W, strain kgd1, stronger effect = lower value",1 (inactive)
same,normalized growth,"S. cerevisiae deletion strains, locus YIR030C, strain dcg1, stronger effect = lower value",0.979 (inactive)
same,normalized growth,"S. cerevisiae deletion strains, locus YJL095W, strain BCK1, stronger effect = lower value",0.778 (active) and 1.02 (inactive)
same,normalized growth,"S. cerevisiae deletion strains, locus YJL134W, strain LCB3, stronger effect = lower value",0.981 (inactive)
same,normalized growth,"S. cerevisiae deletion strains, locus YJL168C, strain set2, stronger effect = lower value",0.993 (inactive)
same,normalized growth,"S. cerevisiae deletion strains, locus YJL187C, strain SWE1 (second series), stronger effect = lower value",0.837 (active)
same,normalized growth,"S. cerevisiae deletion strains, locus YJR043C, strain POL32, stronger effect = lower value",0.747 (active)
same,normalized growth,"S. cerevisiae deletion strains, locus YJR066W, strain TOR1, stronger effect = lower value",0.95 (inactive)
same,normalized growth,"S. cerevisiae deletion strains, locus YKL009W, strain mrt4, stronger effect = lower value",0.922 (inactive)
same,normalized growth,"S. cerevisiae deletion strains, locus YKL068W, stronger effect = lower value",1.02 (inactive)
same,normalized growth,"S. cerevisiae deletion strains, locus YKL085W, strain MDH1 (second series), stronger effect = lower value",0.996 (inactive)
same,normalized growth,"S. cerevisiae deletion strains, locus YKL085W, strain MDH1, stronger effect = lower value",0.996 (inactive)
same,normalized growth,"S. cerevisiae deletion strains, locus YKR001C, strain vps1, stronger effect = lower value",0.88 (active)
same,normalized growth,"S. cerevisiae deletion strains, locus YLR039C, strain RIC1, stronger effect = lower value",0.86 (inactive)
same,normalized growth,"S. cerevisiae deletion strains, locus YLR058C, strain SHM2, stronger effect = lower value",0.863 (active)
same,normalized growth,"S. cerevisiae deletion strains, locus YLR102C, strain apc9, stronger effect = lower value",0.998 (inactive)
same,normalized growth,"S. cerevisiae deletion strains, locus YLR113W, strain HOG1, stronger effect = lower value",1.02 (inactive)
same,normalized growth,"S. cerevisiae deletion strains, locus YLR262C, strain YPT6, stronger effect = lower value",0.857 (inactive)
same,normalized growth,"S. cerevisiae deletion strains, locus YLR268W, strain sec22, stronger effect = lower value",0.903 (inactive)
same,normalized growth,"S. cerevisiae deletion strains, locus YLR330W, strain CHS5, stronger effect = lower value",0.827 (active)
same,normalized growth,"S. cerevisiae deletion strains, locus YLR342W, strain FKS1 (second series), stronger effect = lower value",0.785 (active)
same,normalized growth,"S. cerevisiae deletion strains, locus YLR371W, strain rom2, stronger effect = lower value",0.86 (active)
same,normalized growth,"S. cerevisiae deletion strains, locus YLR418C, strain cdc73, stronger effect = lower value",0.705 (active)
same,normalized growth,"S. cerevisiae deletion strains, locus YML016C, strain PPZ1, stronger effect = lower value",0.846 (active)
same,normalized growth,"S. cerevisiae deletion strains, locus YML032C, strain rad52, stronger effect = lower value",0.956 (inactive)
same,normalized growth,"S. cerevisiae deletion strains, locus YML124C, strain tub3, stronger effect = lower value",0.964 (inactive)
same,normalized growth,"S. cerevisiae deletion strains, locus YMR078C, strain ctf18, stronger effect = lower value",1.01 (inactive)
same,normalized growth,"S. cerevisiae deletion strains, locus YMR223W, strain ubp8, stronger effect = lower value",0.877 (active)
same,normalized growth,"S. cerevisiae deletion strains, locus YMR263W, strain SAP30, stronger effect = lower value",0.893 (inactive)
same,normalized growth,"S. cerevisiae deletion strains, locus YMR307W, strain GAS1, stronger effect = lower value",0.736 (inactive)
same,normalized growth,"S. cerevisiae deletion strains, locus YNL067W, strain RPL9B, stronger effect = lower value",0.829 (active)
same,normalized growth,"S. cerevisiae deletion strains, locus YNL153C, strain GIM3, stronger effect = lower value",0.843 (active)
same,normalized growth,"S. cerevisiae deletion strains, locus YNL183C, strain NPR1, stronger effect = lower value",0.972 (inactive)
same,normalized growth,"S. cerevisiae deletion strains, locus YNL233W, strain BNI4, stronger effect = lower value",0.796 (active)
same,normalized growth,"S. cerevisiae deletion strains, locus YNL250W, strain rad50, stronger effect = lower value",0.945 (inactive)
same,normalized growth,"S. cerevisiae deletion strains, locus YNL271C, strain bni1, stronger effect = lower value",0.979 (inactive)
same,normalized growth,"S. cerevisiae deletion strains, locus YNL298W, strain CLA4, stronger effect = lower value",0.989 (inactive)
same,normalized growth,"S. cerevisiae deletion strains, locus YNL307C, strain MCK1, stronger effect = lower value",0.844 (active)
same,normalized growth,"S. cerevisiae deletion strains, locus YNL322C, strain KRE1, stronger effect = lower value",0.823 (active)
same,normalized growth,"S. cerevisiae deletion strains, locus YNR052C, strain pop2, stronger effect = lower value",0.951 (inactive)
same,normalized growth,"S. cerevisiae deletion strains, locus YOL006C, strain TOP1, stronger effect = lower value",0.449 (active)
same,normalized growth,"S. cerevisiae deletion strains, locus YOL012C, strain htz1",0.39 (inactive)
same,normalized growth,"S. cerevisiae deletion strains, locus YOL147C, strain pex11, stronger effect = lower value",0.955 (inactive)
same,normalized growth,"S. cerevisiae deletion strains, locus YOR061W, strain CKA2, stronger effect = lower value",0.848 (active)
same,normalized growth,"S. cerevisiae deletion strains, locus YOR069W, strain VPS5, stronger effect = lower value",0.834 (active)
same,normalized growth,"S. cerevisiae deletion strains, locus YOR136W, strain idh2, stronger effect = lower value",0.97 (inactive)
same,normalized growth,"S. cerevisiae deletion strains, locus YOR144C, strain elg1, stronger effect = lower value",0.988 (inactive)
same,normalized growth,"S. cerevisiae deletion strains, locus YOR184W, strain ser1, stronger effect = lower value",0.896 (inactive)
same,normalized growth,"S. cerevisiae deletion strains, locus YOR231W, strain MKK1, stronger effect = lower value",1.02 (inactive)
same,normalized growth,"S. cerevisiae deletion strains, locus YOR316C, strain cot1, stronger effect = lower value",0.996 (inactive)
same,normalized growth,"S. cerevisiae deletion strains, locus YPL241C, strain CIN2, stronger effect = lower value",0.974 (inactive)
same,normalized growth,"S. cerevisiae deletion strains, locus YPL256C, strain CLN2, stronger effect = lower value",1 (inactive)
same,normalized growth,"S. cerevisiae deletion strains, locus YPR119W, strain clb2, stronger effect = lower value",1 (inactive)
same,normalized growth,"S. cerevisiae deletion strains, locus YPR141C, strain kar3, stronger effect = lower value",1.01 (inactive)
same,normalized growth,"S. cerevisiae deletion strains, locus YPR163C, strain tif3, stronger effect = lower value",0.837 (active)
same,normalized growth,"S. cerevisiae deletion strains, locus YPR167C, strain met16, stronger effect = lower value",0.871 (active)
same,normalized growth,"S. cerevisiae deletion strains, strain wtn01, stronger effect = lower value",0.849 (active)
same,normalized growth,"S. cerevisiae strains, strain wild type, stronger effect = lower value",0.663 (active)
